In PubChem BioAssay (NCI):
This is part of a sample that, as a whole, favours compounds with a hit. Of some 79,000 tested, about 15% had one in any assay. Values without a mark were called inactive. The source made the active and inactive calls. Rule as the data show it: active = growth inhibition above about 70%; inactive = the rest.

How the values were obtained:
[1] = NCI Yeast Anticancer Drug Screen. Data for the rad50 strain (AID 155);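 also: 0% = growth of vehicle-only cultures of the same strain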; conditions: S. cerevisiae rad50 strain growth inhibition, hits give high values
How it was run: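 Inhibition values express reduced yeast growth in compound-treated cultures relative to vehicle-treated controls.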

[2] = NCI Yeast Anticancer Drug Screen. Data for the mec2-1 strain (AID 157); conditions: S. cerevisiae mec2-1 strain, hits give high values
How it was run: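 Using mec2-1 yeast: add compound, measure growth, express inhibition versus vehicle-treated cultures.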

[3] = NCI Yeast Anticancer Drug Screen. Data for the sgs1 mgt1 strain (AID 161);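 also: 0% = growth of cultures given vehicle only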; conditions: S. cerevisiae sgs1 mgt1 strain, hits give high values
How it was run: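 This yeast growth screen uses a strain with defined DNA-repair lesions; compound-treated growth is compared with vehicle-treated growth.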

[4] = NCI Yeast Anticancer Drug Screen. Data for the cln2 rad14 strain (AID 165);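 also: 0% = growth equal to vehicle treated cultures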; conditions: S. cerevisiae cln2 rad14 strain, hits give high values
How it was run: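 Yeast strain cln2 rad14, bearing defects in cell cycle control and DNA repair, serves as the test system; values reflect growth inhibition compared with vehicle.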

[5] = NCI Yeast Anticancer Drug Screen. Data for the bub3 strain (AID 167); conditions: S. cerevisiae bub3 mutant strain, hits give high values
How it was run: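 Steps: expose the mutant yeast strain to compound; grow alongside vehicle-treated cultures; measure growth; express inhibition against the vehicle cultures.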

[6] = NCI Yeast Anticancer Drug Screen. Data for the mlh1 rad18 strain (AID 175); conditions: S. cerevisiae mlh1 rad18 strain growth inhibition, hits give high values
How it was run: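 Steps: expose repair-defective yeast to compound; measure growth; express inhibition against vehicle-treated controls.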

[7] = at 5.0 µM (retest, dose inferred, filed as 0.5)
[8] = at 50.0 µM (retest, dose inferred, filed as 5.0)

Compound	growth inhibition [1, 7]	growth inhibition [1, 8]	growth inhibition [2, 7]	growth inhibition [2, 8]	growth inhibition [3, 7]	growth inhibition [3, 8]	growth inhibition [4, 7]	growth inhibition [4, 8]	growth inhibition [5, 7]	growth inhibition [5, 8]	growth inhibition [6, 7]	growth inhibition [6, 8]
CC(C)(C)c1cc([N+](=O)[O-])c(O)c([N+](=O)[O-])c1	36%	89% (active)	11%	54%	15%	74% (active)	22%	46%	18%	74% (active)	2%	81% (active)
O=[N+]([O-])/C=C/c1cccs1	95% (active)	98% (active)	33%	99% (active)	69%	100% (active)	16%	99% (active)	48%	100% (active)	4%	98% (active)
C=COC(=O)c1ccccc1C(=O)OCCCC	8%	22%	-2%	3%	5%	37%	7%	-6%	4%	27%	18%	6%
CCCCC(CC)CNC(=O)/C=C\C(=O)O (stereo not given)	15%	85% (active)	11%	67%	10%	96% (active)	-3%	60%	6%	83% (active)	15%	91% (active)
Oc1ccc(Cc2cccc(Cl)c2)c(O)c1	-1%	92% (active)	-7%	96% (active)	-4%	97% (active)	4%	98% (active)	0%	92% (active)	-3%	90% (active)
CCC(C)(C)N(CC(=O)O)CC(=O)O	-6%	-1%	2%	-5%	2%	-1%	4%	-2%	3%	-1%	-6%	17%
COc1cccc(NC(=O)c2c(SC)n[nH]c2N)c1	26%	99% (active)	38%	98% (active)	35%	99% (active)	30%	75% (active)	43%	99% (active)	11%	91% (active)
CC(=O)c1ccc2c(c1)sc1cc(C(C)=O)ccc12	30%	98% (active)	15%	98% (active)	8%	99% (active)	9%	97% (active)	15%	99% (active)	23%	98% (active)
CC(=O)Nc1nc(-c2ccccc2)cs1	1%	23%	-4%	4%	-2%	23%	7%	-5%	-1%	6%	-11%	2%
C/C(=N\Nc1ccc(Cl)cc1)C(=O)O	17%	97% (active)	-2%	98% (active)	14%	99% (active)	8%	98% (active)	29%	99% (active)	-29%	96% (active)
CC(C)NC(=O)C(C)O (stereo not given)	4%	14%	1%	2%	2%	5%	2%	3%	6%	-2%	2%	10%
Oc1ccc(/C=C/c2ccc(Cl)cc2)cc1	-26%	97% (active)	5%	98% (active)	4%	97% (active)	7%	97% (active)	10%	98% (active)	13%	96% (active)
CCOS(=O)(=O)CC(C)(C)C	7%	92% (active)	3%	80% (active)	8%	59%	-1%	13%	4%	68%	-21%	86% (active)
CCCCC(=O)c1ccc([N+](=O)[O-])o1	39%	98% (active)	19%	99% (active)	26%	100% (active)	18%	99% (active)	45%	100% (active)	36%	99% (active)
CC(=O)Oc1ccc(OC(C)=O)c2c1CC=CC2	3%	2%	-1%	1%	2%	10%	0%	11%	4%	8%	-20%	2%
Cc1ccc(-c2c(C#N)c(-c3ccc(C)cc3)n(NS(=O)(=O)c3ccccc3)c(=O)c2C#N)cc1	30%	84% (active)	38%	94% (active)	29%	94% (active)	53%	93% (active)	52%	95% (active)	33%	85% (active)
O=C(/C=C/c1ccccc1)c1ccc(N=Cc2ccccc2)cc1	-37%	30%	6%	21%	2%	68%	1%	6%	7%	54%	8%	38%
O=C1C=CC(=O)C2=C1CC=CC2	-12%	99% (active)	-2%	99% (active)	29%	100% (active)	-6%	75% (active)	26%	100% (active)	48%	97% (active)
CCCCCCCCCC(=O)CCCCCCCCC	48%	7%	30%	8%	44%	14%	22%	11%	92% (active)	38%	32%	35%
Cc1cccc(N=NC(C#N)C#N)c1	30%	95% (active)	10%	96% (active)	24%	95% (active)	-7%	86% (active)	1%	94% (active)	-9%	95% (active)
CC(C)c1cc([N+](=O)[O-])c(O)c([N+](=O)[O-])c1	46%	92% (active)	14%	75% (active)	13%	78% (active)	18%	76% (active)	29%	89% (active)	24%	91% (active)
Cc1ccccc1OCc1cccc(Cl)c1	8%	23%	-1%	4%	4%	43%	9%	-10%	4%	17%	-5%	6%
N#CC(c1ccccc1)C(c1ccccc1)c1ccccc1 (stereo not given)	13%	67%	9%	89% (active)	9%	92% (active)	20%	55%	13%	87% (active)	-24%	80% (active)
COc1ccc(N=CC2CCCCC2=O)c([N+](=O)[O-])c1 (stereo not given)	25%	69%	29%	42%	-1%	12%	31%	56%	13%	86% (active)	53%	61%
CN(C)c1cc(N)c(Cc2c(N)cc(N(C)C)cc2Cl)c(Cl)c1	5%	97% (active)	-2%	97% (active)	-4%	98% (active)	8%	96% (active)	6%	97% (active)	1%	97% (active)
